Our source for the difference in excitability values is the supplement of paper PMC10515830.

SMILES strings stand for the structures. Structures can show the parent of a compound that is named as a salt.

This assay concerns Danio rerio larvae (5 dpf). The assay is described as follows: difference in excitability vs DMSO (percentage points); higher = more excitable than DMSO. The settings on record: 10 µM; exposure time 6 h. In outline: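 Wild-type zebrafish larvae at 5 dpf were kept in 96-well plates and exposed for 6 h to 100 µL egg water holding library compound at a final concentration of 10 µM. From 3 h into exposure, the plates were held at 28.5 ℃ and photographed every 6 s through a 3-h programme of moving lines and 100 ms, 400Hz tones. Each behaviour was scored by Z-LaP Tracker, a DeepLabCut model, and averaged over 48 larvae per compound. Every value gives the compound mean minus the vehicle control mean, in percentage points.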
Take `N=C(N)c1ccc(OCCCCCOc2ccc(C(=N)N)cc2)cc1` [Pentamidine]: the difference in excitability stood at 17. Take `CC[C@@H]1C(=O)OC[C@@H]1Cc1cncn1C` [(+)-Pilocarpine (hydrochloride)]: the difference in excitability was determined as 9.24.

For the compound `Clc1ccc2nsnc2c1NC1=NCCN1` [Tizanidine (hydrochloride)], the difference in excitability came out at 1.85. On to `C=CC[C@@H]1/C=C(\C)C[C@H](C)C[C@H](OC)[C@H]2O[C@@](O)(C(=O)C(=O)N3CCCC[C@H]3C(=O)O[C@H](/C(C)=C/[C@@H]3CC[C@@H](O)[C@H](OC)C3)[C@H](C)[C@@H](O)CC1=O)[C@H](C)C[C@@H]2OC`, for which the difference in excitability stood at 27. Compound `CC(C[N+](C)(C)C)OC(N)=O` (centres undefined) [Bethanechol (chloride)] had a difference in excitability of 1.05. Take `Nc1ccn([C@@H]2O[C@H](CO)[C@@H](O)C2(F)F)c(=O)n1` [Gemcitabine]: the difference in excitability is -0.256. Consider `C#CCN[C@@H]1CCc2ccccc21` [Rasagiline], for which the difference in excitability turned out to be 3.5.

As to `COCC(=O)Nc1c(I)c(C(=O)NCC(O)CO)c(I)c(C(=O)N(C)CC(O)CO)c1I` (centres undefined) [Iopromide], the difference in excitability worked out at 3. In turn, `C[C@@H]1C[C@H]2[C@@H]3CCC4=CC(=O)C=C[C@]4(C)[C@@]3(Cl)[C@@H](O)C[C@]2(C)[C@@]1(OC(=O)c1ccco1)C(=O)CCl` [Mometasone Furoate] registered a difference in excitability of 11.9. The compound `CC(=O)Oc1ccccc1C(=O)Nc1ncc([N+](=O)[O-])s1` [Nitazoxanide] gave a difference in excitability of 12.9.

Consider `NC(=O)N[C@@H](CCC(=O)O)C(=O)O` [N-Carbamyl-L-Glutamic Acid], for which the difference in excitability worked out at 5.63. The compound `COc1ccccc1OCCNCC(O)COc1cccc2[nH]c3ccccc3c12` (centres undefined) [Carvedilol] yielded a difference in excitability of 21.2. The result for `COc1cc(C(=O)NS(=O)(=O)c2ccccc2C)ccc1Cc1cn(C)c2ccc(NC(=O)OC3CCCC3)cc12` [Zafirlukast] reads 3.02; that for `COc1cccc2c1C(=O)c1c(O)c3c(c(O)c1C2=O)C[C@@](O)(C(C)=O)C[C@@H]3O[C@H]1C[C@H](N)[C@H](O)[C@H](C)O1` [Daunorubicin (hydrochloride)], 19.8; that for `CCc1ccc(CCOc2ccc(CC3SC(=O)NC3=O)cc2)nc1` (centres undefined) [Pioglitazone (hydrochloride)], 12.4.

Regarding `CO[C@H]1C[C@@H]2CC[C@@H](C)[C@@](O)(O2)C(=O)C(=O)N2CCCC[C@H]2C(=O)O[C@H]([C@H](C)C[C@@H]2CC[C@@H](O)[C@H](OC)C2)CC(=O)[C@H](C)/C=C(\C)[C@@H](O)[C@@H](OC)C(=O)[C@H](C)C[C@H](C)/C=C/C=C/C=C/1C` [Rapamycin], the difference in excitability amounted to 5.81. For the compound `C#Cc1cccc(Nc2ncnc3cc(OCCOC)c(OCCOC)cc23)c1` [Erlotinib], the difference in excitability amounted to 4.3. The result for `COc1cc2c(cc1OC)[C@@H](Cc1cc(OC)c(OC)c(OC)c1)[N+](C)(CCCOC(=O)CC/C=C/CCC(=O)OCCC[N+]1(C)CCc3cc(OC)c(OC)cc3[C@H]1Cc1cc(OC)c(OC)c(OC)c1)CC2` (some centres undefined) [Mivacurium (chloride)] reads 19.5.

Regarding `CCOC(=O)[C@H](CCc1ccccc1)N[C@@H](C)C(=O)N1CCC[C@H]1C(=O)O` [Enalapril (maleate)], the difference in excitability turned out to be 0.733. With `CCCCC[C@H](O)/C=C/[C@H]1[C@H](O)CC(=O)[C@@H]1C/C=C\CCCC(=O)O` [Prostaglandin E2], the difference in excitability was 16.7. `C#C[C@]1(O)CC[C@H]2[C@@H]3CCC4=Cc5oncc5C[C@]4(C)[C@H]3CC[C@@]21C` [Danazol]: the difference in excitability turned out to be 6.6. The result for `CN(C)CCC[C@@]1(c2ccc(F)cc2)OCc2cc(C#N)ccc21` [Escitalopram] reads 12.5; that for `Cc1cccc(Nc2ccccc2C(=O)O)c1C` [Mefenamic Acid], 6.54. In the case of `NCC[C@H](O)C(=O)N[C@@H]1C[C@H](N)[C@@H](O[C@H]2O[C@H](CN)[C@@H](O)[C@H](O)[C@H]2O)[C@H](O)[C@H]1O[C@H]1O[C@H](CO)[C@@H](O)[C@H](N)[C@H]1O` [Amikacin], the difference in excitability was determined as 5.08. As to `COc1cc(Nc2c(C#N)cnc3cc(OCCCN4CCN(C)CC4)c(OC)cc23)c(Cl)cc1Cl` [Bosutinib], the difference in excitability amounted to 10.4. `CC/C=C\C/C=C\C/C=C\C/C=C\C/C=C\CCCC(=O)OCC` [Eicosapentaenoic Acid ethyl ester] came in with a difference in excitability of 11.7. For the compound `Oc1ncnc2[nH]ncc12` [Allopurinol], the difference in excitability was found to be 0.512.

In the case of `CC(=O)CC(c1ccccc1)c1c(O)c2ccccc2oc1=O` (racemic) [(±)-Warfarin], the difference in excitability came out at 7.35. The result for `CC(=O)Nc1nnc(S(N)(=O)=O)s1` [Acetazolamide] reads -5.01; that for `Nc1nc2c(ncn2COC(CO)CO)c(=O)[nH]1` [Ganciclovir], 1.56; that for `NS(=O)(=O)c1cc2c(cc1Cl)NCNS2(=O)=O` [Hydrochlorothiazide], -7.7. For `CC(C)CN(C[C@@H](O)[C@H](Cc1ccccc1)NC(=O)O[C@H]1CCOC1)S(=O)(=O)c1ccc(N)cc1` [Amprenavir], the difference in excitability is -3.12. As to `Cc1ccc([C@@H]2O[C@H](CO)[C@@H](O)[C@H](O)[C@H]2O)cc1Cc1ccc(-c2ccc(F)cc2)s1` [Canagliflozin], the difference in excitability turned out to be 1.05. Compound `CC(C)(C)NC(=O)[C@H]1CC[C@H]2[C@@H]3CC[C@H]4NC(=O)C=C[C@]4(C)[C@H]3CC[C@]12C` [Finasteride] showed a difference in excitability of 11.1.

Consider `CCCc1nc2c(C)cc(-c3nc4ccccc4n3C)cc2n1Cc1ccc(-c2ccccc2C(=O)O)cc1` [Telmisartan], for which the difference in excitability came to 14.6. `CC(C)(C)NC[C@H](O)COc1nsnc1N1CCOCC1` [Timolol (maleate)]: the difference in excitability stood at 6.66. `O=c1[nH]cc(F)c(=O)[nH]1` [5-Fluorouracil]: the difference in excitability turned out to be 4.49. With `CC1=NN(c2ccccc2)C(=O)C1`, the difference in excitability worked out at 2.26.

With `N#C[C@@H]1C[C@@H]2C[C@@H]2N1C(=O)[C@@H](N)C12CC3CC(CC(O)(C3)C1)C2` [Saxagliptin (hydrochloride)], the difference in excitability was determined as 4.61.
